SMILES strings stand for the structures. Results filed as inconclusive are left out. A call without a number means that no potency is given here. Active and inactive are the calls of the source. Calls come from the whole dose curve.

The nature of the assay: p53 small molecule agonists, cell-based qHTS assay with human liver microsomes (AID 1963577).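 Note: p53 response element beta-lactamase reporter cells with liver microsomes plus NADPH.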 The note with it: HCT-116 p53RE-bla with human liver microsomes, ratio, 16 h; series mostly up to 66 µM. The text has this:
National Center for Advancing Translational Sciences [NCATS]
Division of Preclinical Innovation [DPI]
U.S. Environmental Protection Agency [EPA]
National Institutes of Environmental Health Sciences [NIEHS]
National Toxicology Program [NTP]
U.S. Food and Drug Administration [FDA]
p53, a tumor suppressor protein, is activated following cellular insult, including DNA damage and other cellular stresses. The activation of p53 regulates cell fate by inducing DNA repair, cell cycle arrest, apoptosis, or cellular senescence. The activation of p53, therefore, is a good indicator of DNA damage and other cellular stresses. […] The activation of the reporter gene under culture conditions can be detected by fluorescence intensity.
Tox21 Assay Protocol Summary:
The p53RE-bla cells were dispensed at 4,000cells/3ul/well in 1536-well black-clear bottom plates. After the assay plates were incubated at 37 C, 5% CO2 incubator for 5 hours, 23 nL of compounds dissolved in DMSO, positive controls or DMSO only was transferred to the assay plate. Following compound addition, 3 uL of human liver microsomes (XenoTech, Kansas City, KS) at final concentration of 0.5 mg/mL and 1uL of Beta-Nicotinamide adenine dinucleotide 2-phosphate (NADPH) at final concentration of 0.5 mg/mL were transferred to the assay plate. The plates were incubated at 37 C for 16 hours. 1 uL of LiveBLAzer detection mixture was added to each well and the plates were incubated at room temperature in the dark for 2 h.
Consider `CCCCS`, for which the Potency result was “inactive”.
Take `CC(C)(c1cc(Br)c(OCCO)c(Br)c1)c1cc(Br)c(OCCO)c(Br)c1`: the Potency result was “inactive”.
On the same count and under the same terms, the same measure for `COC(=O)c1cc(C(=O)OC)cc(S(=O)(=O)O)c1`: “inactive”.
With `CCCCCCC1CCCC(=O)O1` (stereo not given), the Potency result was “inactive”.
As to `CC(C)C[C@@H](N)C(=O)O`, the activation is -1.67% [at 13.5 µM] (inactive).
Take `CCCCN(CCCC)C(C(N)=O)c1ccc(OC)cc1` (stereo not given): the Potency result was “inactive”.
Take `COCCOC(=O)C1=C(C)NC(C)=C(C(=O)OC(C)C)C1c1cccc([N+](=O)[O-])c1` (stereo not given): the Potency result is “inactive”.
On the same count and under the same terms, the same measure for `CC(=O)Nc1ccc(S(N)(=O)=O)cc1`: “inactive”; for `Nc1ccc(C(=O)OCCCOC(=O)c2ccc(N)cc2)cc1`: “inactive”.
`CCCC(C)C`: the Potency entry is “inactive”.
On the same count and under the same terms, the result for `CC(C)CCCC(C)NCCC(C)C` (stereo not given) reads “inactive”; that for `Cc1cc(N)c2cc(NC(=O)Nc3ccc4nc(C)cc(N)c4c3)ccc2n1`, “inactive”; that for `CC(C)NCC(O)c1ccc(NS(C)(=O)=O)cc1` (stereo not given), “inactive”.
Same read-out and setting: the same measure for `Cn1c(=O)c2c(ncn2CC(=O)O)n(C)c1=O`: “inactive”.
As to `Brc1ccc(-c2ccccc2)cc1`, the Potency entry was “inactive”.
The same measure, in the same setting: the same measure for `CC/C=C\CCOC(=O)c1ccccc1`: “inactive”.
With `OCCNCc1ccccc1`, the Potency result was “inactive”.
Turning to `CCCCCCCCCC=O`, the Potency result is “inactive”.
Same read-out and setting: the same measure for `OCCCCC(O)CO` (stereo not given): “inactive”; for `N#Cc1ccc(CC(=O)c2cccc(C(F)(F)F)c2)cc1`: “inactive”; for `CN1CN(C)CN(C)C1`: “inactive”.
Same read-out and setting: the result for `Cc1ccc2nc(N)[nH]c(=O)c2c1Sc1ccncc1` reads “inactive”.
The same measure, in the same setting: the same measure for `CC(=O)Nc1ccccc1C`: “inactive”; for `O=C(Cn1ccnc1[N+](=O)[O-])NCCO`: “inactive”; for `Cc1ccc2c(c1)C(=O)c1ccccc1C2=O`: “inactive”.
On to `C[N+]1(C)CCCC(OC(=O)C(O)(c2ccccc2)c2ccccc2)C1` (stereo not given), for which the Potency result is “inactive”.
With `COc1ccccc1N1CCN(CCCNc2cc(=O)n(C)c(=O)n2C)CC1`, the Potency entry is “inactive”.
Take `CO[C@@H]1COCC[C@@H]1N[C@@H]1CC[C@@](C(=O)N2CCc3ncc(C(F)(F)F)cc3C2)(C(C)C)C1`: the Potency result was “inactive”.
In the case of `CC(C)Nc1nc(N)nc(Cl)n1`, the Potency result is “inactive”.
On to `O=c1[nH]cnc2nc[nH]c12`, for which the Potency entry is “inactive”.
Still for that read-out and setting: the result for `O=C1OC(=O)c2cccc3cccc1c23` reads “inactive”; that for `O=C1c2ccccc2C(=O)C1c1ccccc1`, “inactive”; that for `Cc1cc2c(OCC(CNC(C)(C)C)OC(=O)c3ccccc3)cccc2[nH]1` (stereo not given), “inactive”.
On the same count and under the same terms, the same measure for `CCCOC(=O)c1ccc(N)cc1`: “inactive”; for `O=CN1CCCCC1`: “inactive”; for `CC(=O)OCC(=O)[C@@]1(O)CC[C@H]2[C@@H]3CCC4=CC(=O)C=C[C@]4(C)[C@@]3(F)[C@@H](O)C[C@@]21C`: “inactive”.
Consider `CCCCN(C)C`, for which the Potency entry is “inactive”.
As for `N#C[C@@H]1CC(F)(F)CN1C(=O)CNC1CC2CCC(C1)N2c1ncccn1` (stereo not given in full), the Potency entry is “inactive”.
Turning to `CCCCC1CCCCC(=O)O1` (stereo not given), the Potency entry was “inactive”.
As for `CC(C=O)Cc1ccc(C(C)C)cc1` (stereo not given), the Potency result was “inactive”.

Source of the values: PubChem BioAssay (Tox21).
